ugtP null kill: growth inhibition of S. aureus ugtP deletion strain; S. aureus RN4220 ugtP deletion, OD600 growth, 16 h; growth inhibition, % (concentration not given with the values); actives 0.54% (n = 330,000); AID 1259309; in the data active means growth inhibition above about 68%
BJeLR viability: kills HRASV12-expressing BJeLR cells. BJeLR (HRASV12) viability, CellTiter-Glo ATP luminescence, 48 h. inhibition, % (no concentration beside the values). actives 0.17% (n = 300,000). AID 1554; in the data active means inhibition above about 50%
PrPC TRFRET: cell surface PrPC inhibition, primary TR-FRET screen; AID 720596; P04156; actives 0.43% (n = 370,000); TR-FRET read-out; inhibition, % at 13.8 µM; in the data active means inhibition above about 24%
RN4220 kill: S. aureus RN4220 growth inhibition; OD600, 16 h; actives 0.33% (n = 330,000); inhibition, % (test concentration not listed); AID 1259311; in the data active means inhibition above about 85%
PrPC TRFRET cf: cell surface PrPC inhibition, TR-FRET confirmation; shares compounds with PrPC TRFRET; cell surface PrPC level; inhibition, % at 13.8 µM; actives 65% (n = 1,500); AID 743200; in the data active means inhibition above about 25%
LD9 cytotox: counter-screen for PrPc inhibitors: cytotoxicity in LD9 cells; inhibition, % at 13.8 µM; shares compounds with PrPC TRFRET; luminescence viability; actives 29% (n = 1,500); in the data active means inhibition above about 9.5%
Large screens that a line does not name were inactive (follow-up assays come after a bar, where shown). Most compounds without a hit are left out; they make up all but 0.95% or so of the library.

COc1ccc(C=NNC(=O)c2ccco2)cc1COc1ccc(F)cc1	none (no result: BJeLR viability, PrPC TRFRET)
O=C(NN=Cc1ccc(OC(=O)c2ccco2)cc1)c1ccccn1	none (no result: BJeLR viability, PrPC TRFRET)
O=C(NCc1ccccc1Cl)C1CCC(CNS(=O)(=O)c2cccc3cccnc23)CC1 (configuration not stated)	PrPC TRFRET 39.1 (no result: ugtP null kill, BJeLR viability, RN4220 kill) | PrPC TRFRET cf 49.6 | LD9 cytotox inactive
COc1ccc(CCNc2ncnc3c2oc2ccccc23)cc1OC	PrPC TRFRET 26.9 | PrPC TRFRET cf 27.2 | LD9 cytotox 20.2
Cc1nn(C)cc1CN(C)C(=O)c1cc(-c2ccccc2)nc2ccc(Br)cc12	PrPC TRFRET 68.3 (no result: ugtP null kill, RN4220 kill) | PrPC TRFRET cf 80.6 | LD9 cytotox inactive
COC1=CC(=O)c2c(ccc3ncnc(N)c23)C1=O	PrPC TRFRET 61 (no result: ugtP null kill, BJeLR viability, RN4220 kill) | PrPC TRFRET cf 84 | LD9 cytotox 98
CCN(C=NS(=O)(=O)c1ccc(Cl)cc1)CC	none (no result: BJeLR viability, PrPC TRFRET)
COc1cc(C(=O)Nc2scc(-c3ccc(Br)cc3)c2C(=O)O)cc(OC)c1OC	PrPC TRFRET 56.2 | PrPC TRFRET cf 60.0 | LD9 cytotox inactive
S=C(NCCc1ccccc1)N1CCn2cccc2C1c1cccnc1 (configuration not stated)	PrPC TRFRET 32.0 | PrPC TRFRET cf inactive | LD9 cytotox inactive
NC(=NOC(=O)Cc1ccc([N+](=O)[O-])cc1)c1cccc(Br)c1	none (no result: BJeLR viability, PrPC TRFRET)
Cc1ccc(NS(=O)(=O)c2ccc3c(c2)NC(=O)CCS3)cc1C	PrPC TRFRET 24.7 | PrPC TRFRET cf inactive | LD9 cytotox 27.3
ON=C1CCc2cc(Cl)ccc21	none (no result: BJeLR viability, PrPC TRFRET)
Cc1ccc(NC(=O)c2ccc(C)cc2)cc1	none
O=C(CSc1ncnc2ccccc12)Nc1cccc(S(=O)(=O)N2CCOCC2)c1	PrPC TRFRET 68.0 | PrPC TRFRET cf 65.6 | LD9 cytotox inactive
O=C(O)c1cc(-c2cccnc2)nc2ccc(Br)cc12	PrPC TRFRET 44.8 (no result: BJeLR viability) | PrPC TRFRET cf 61.2 | LD9 cytotox inactive
O=C(O)c1cc(-c2cccs2)nc2ccc(Br)cc12	PrPC TRFRET 40.3 (no result: ugtP null kill, RN4220 kill) | PrPC TRFRET cf 77.9 | LD9 cytotox inactive
O=c1[nH]c(=O)n(Cc2ccco2)c2c1C(C(F)(F)F)(C(F)(F)F)N=C(Cc1ccccc1)N2	PrPC TRFRET 56.4 | PrPC TRFRET cf 46.6 | LD9 cytotox inactive
CN(C)S(=O)(=O)c1ccc(NC(=O)CSc2ncnc3ccccc23)cc1	PrPC TRFRET 50.3 | PrPC TRFRET cf 53.4 | LD9 cytotox inactive
CCOc1ccccc1-c1n[nH]c(=S)o1	PrPC TRFRET 26.9 | PrPC TRFRET cf 25.1 | LD9 cytotox inactive
C=C1C(=O)OC2CC3(C)OC3C3OC3C3=CC(OC3=O)C12 (configuration not stated)	PrPC TRFRET 93 (no result: ugtP null kill, BJeLR viability, RN4220 kill) | PrPC TRFRET cf 80 | LD9 cytotox 21
COc1ccccc1NC(=O)C(=O)NN=C(C)CC(=O)Nc1ccc(OCc2ccccc2)cc1	none (no result: BJeLR viability, PrPC TRFRET)
COc1ccc(C(=O)Nc2scc(-c3ccc(Cl)cc3Cl)c2C(N)=O)cc1	PrPC TRFRET 68.4 | PrPC TRFRET cf 33.6 | LD9 cytotox inactive
COC(=O)N/N=C/c1ccc([N+](=O)[O-])o1	none (no result: ugtP null kill, RN4220 kill)
CC(C)OC(=O)CSc1nc(Cc2ccccc2)nc2ccccc12	PrPC TRFRET 59.6 | PrPC TRFRET cf 87.5 | LD9 cytotox inactive
CC1=C(C(=O)O)N2C(=O)C(NC(=O)CCCC(=O)O)C2SC1 (configuration not stated)	none
Cc1cccc[n+]1C1C(c2ccc([N+](=O)[O-])cc2)C(C#N)=C(C(=C=[N-])C#N)NC1(O)C1CC1 (configuration not stated)	PrPC TRFRET 39 | PrPC TRFRET cf inactive | LD9 cytotox inactive
Cc1ccc(C(=O)Nc2ncc(Cc3ccccc3)s2)o1	PrPC TRFRET 26.8 | PrPC TRFRET cf 25.7 | LD9 cytotox inactive
COc1ccccc1N1CCN(c2nc3ccccc3nc2C(C#N)C(=O)OC(C)C)CC1 (configuration not stated)	PrPC TRFRET 25.3 | PrPC TRFRET cf inactive | LD9 cytotox inactive
N#CC(C(=O)CCN1C(=O)C2CC=CCC2C1=O)c1nc2ccccc2[nH]1 (configuration not stated)	none
COc1ccc(C(=O)Nc2ncccc2C)cc1S(=O)(=O)N1CCCc2ccccc21	none
O=C(Cn1nc(-c2nn(CC(=O)c3ccccc3)c3[n+]2CCCCC3)[n+]2c1CCCCC2)c1ccccc1	none
COC(=O)C(C)Oc1ccc(Cc2ncc(C(F)(F)F)cc2Cl)cc1 (configuration not stated)	PrPC TRFRET 62.1 | PrPC TRFRET cf inactive | LD9 cytotox inactive
CN(C)S(=O)(=O)c1cccc(NC(=O)CSc2nc3ccccc3[nH]2)c1	none
CCOC(=O)CSc1nc(CC)nc2ccccc12	PrPC TRFRET 106.5 | PrPC TRFRET cf 120.5 | LD9 cytotox inactive
CCN(CC)C(=O)Cn1cc(C(=O)C(=O)N2CCCc3ccccc32)c2ccccc21	none (no result: BJeLR viability)
CC(C)OC(=O)CSc1nc(C(C)C)nc2ccccc12	none
COC(=O)NN=Cc1ccc(-c2cccc(Cl)c2)o1	none (no result: BJeLR viability, PrPC TRFRET)
O=C(CCN1C(=O)C2C3C=CC(C4CC34)C2C1=O)Oc1ccc(Br)cc1 (configuration not stated)	none
Brc1cc(Br)c2nc3c(cc2c1)CCC3	PrPC TRFRET 26.3 | PrPC TRFRET cf 71.0 | LD9 cytotox inactive
O=C(CSCc1ccc(Cl)cc1)NN=Cc1ccc(OCC(=O)Nc2ccccc2)cc1	none (no result: BJeLR viability, PrPC TRFRET)
CN1CCN(C(=O)C2=CC(c3ccc4c(c3)OCO4)CC(OCCCCO)O2)CC1 (configuration not stated)	none (no result: BJeLR viability, PrPC TRFRET)
Cc1ccc(-n2ncc3c(SCc4cccc(C)c4)ncnc32)cc1	none
COC(=O)CSc1ccnc2cc(Cl)ccc12	PrPC TRFRET 68.1 | PrPC TRFRET cf 91.9 | LD9 cytotox inactive
CCOC=NNc1nc(C(F)(F)F)nc2c1cnn2Cc1ccccc1	none (no result: BJeLR viability, PrPC TRFRET)
Oc1ccc(Cc2ncc(C(F)(F)F)cc2Cl)cc1	none
Cc1[nH]c2ccccc2c1C=NNc1ccccn1	none (no result: BJeLR viability, PrPC TRFRET)
Nc1ncnc2c1ncn2C1O[C@H](CO)[C@@H](O)[C@@H]1O (some centres not stated)	none (no result: ugtP null kill, BJeLR viability, RN4220 kill)
CCCNC(=O)N1C2CCC1C(C(=O)OC)=C(c1ccccc1)C2 (configuration not stated)	none (no result: BJeLR viability, PrPC TRFRET)
COC(=O)c1cn(CCOc2ccc(C)cc2)c2ccccc12	none
CSc1nc2ccc(NC(=O)c3cccs3)cc2s1	PrPC TRFRET 25 (no result: BJeLR viability) | PrPC TRFRET cf 25 | LD9 cytotox inactive
CC(=NNC(=O)CN1CCN(S(=O)(=O)c2ccc(C)cc2)CC1)c1cccc(O)c1	none (no result: BJeLR viability, PrPC TRFRET)
CC(=Nn1c(C)nc2ccccc2c1=O)c1ccc(C)o1	none (no result: BJeLR viability, PrPC TRFRET)
CSc1nc2c(cc1C#N)CCC2	none
Cc1ccc(NN=C/C=C/c2ccco2)cc1	none (no result: BJeLR viability, PrPC TRFRET)
N#CC(C(=O)C12CC3CC(CC(C3)C1)C2)c1nc2ccccc2[nH]1 (configuration not stated)	PrPC TRFRET 34.6 | PrPC TRFRET cf inactive | LD9 cytotox inactive
COc1cccc(NC2c3ccccc3C(=O)N2Cc2ccccc2Cl)c1 (configuration not stated)	PrPC TRFRET 29 | PrPC TRFRET cf inactive | LD9 cytotox inactive

Bioassay records from PubChem BioAssay.
